# Data taken from PubChem BioAssay (EPA / NIEHS).
# Values joined by “and” are separate entries in the source; they are usually repeats but may differ in a detail not shown here. Equal entries are not always repeated. Active and inactive are the calls of the source. The calls were made as follows: active = hit-call score of the fitted dose curve at least 0.9, where 1 is the maximum; inactive = score below 0.9.
# Read-out: Interleukin 2 (IL2), IL2 (gene 3558)
# Test: BSK_BT_xIL2: BioMAP Diversity Plus: BT Assay for Interleukin 2 (IL2) Biomarker Activity (AID 2284245)
# Conditions: primary human B cells with PBMC
# Procedure: BSK_BT is a cell-based, multiplexed-readout assay that uses B cell and peripheral blood mononuclear cells, a human vascular primary cell co-culture, with measurements taken at 24 hours after chemical dosing in a microplate: 96-well plate.BSK_BT_xIL2 is an assay component measured in the BSK_BT assay. It measures secreted IL-2 related to regulation of gene expression using LumineX xMAP technology.Data from the assay component BSK_BT_xIL2 was analyzed at the endpoint, BSK_BT_xIL2, in the positive analysis fitting direction relative to DMSO as the negative control and baseline of activity. Using a type of cytokine quantitation reporter, gain or loss-of-signal activity can be used to understand protein changes. To generalize the intended target to other relatable targets, this assay endpoint is annotated to the 'cytokine' intended target family, where the subfamily is 'interleukins'.
# The levels of cell surface (or secreted, indicated by the prefix "s") biomarker endpoints were measured by ELISA. Overt cytotoxicity to cells in confluent adherent cultures (all systems other than the BT system) was assessed by measuring total protein levels using sulforhodamine B (SRB) staining in parallel cultures at the time of biomarker measurements, indicated as SRB endpoints. For proliferation assays for adherent cell types, individual cell types are cultured at sub-confluence and relative cell numbers quantified by SRB staining at time points optimized for each system (48 h: 3C and CASM3C systems; 72 h: BT and HDF3CGF systems; 96 h: SAg system). SRB was performed by staining cells with 0.1% SRB after fixation with 10% TCA and reading wells at 560 nm.Viability and proliferation of PBMC (T cells) was quantified by Alamar Blue reduction for the SAg and BT systems. For PBMC viability (referred to as PBMC Cytotoxicity within the assay endpoint names), cells were plated (75,000/well in a 96-well plate) and then chemical samples added for 1 h before addition of activators, SEB and TSST-1 (20 ng/mL final concentration each). Cells were incubated for 90 h. Then, Alamar Blue (20 uL/well) (Invitrogen, Cat DAL1100) was added for 6 h, and the plates were read with a fluorescence microplate reader at 546/580 nm (excitation/emission). For PBMC proliferation, cells were plated and activated as above but incubated for only 16 h prior to addition of Alamar Blue. Plates were read after 6 h.
Structure (SMILES),AC50,outcome
c1ccc2sc(SNC3CCCCC3)nc2c1,28.9 µM (active),
Oc1c(Br)cc(Br)cc1Br,,inactive
C[C@]12CC[C@@H](O)C[C@@H]1CC[C@@H]1[C@@H]2CC[C@]2(C)C(=O)CC[C@@H]12,,inactive
Cc1ccccc1OP(=O)(Oc1ccccc1C)Oc1ccccc1C,20 µM (active),
c1ccc(-c2cccc(-c3ccccc3)c2)cc1,,inactive
Oc1cccc(-c2ccccc2)c1,,inactive
O=S(=O)(C(Cl)(Cl)Cl)C(Cl)(Cl)Cl,4.48 µM (active),
Nc1c(Oc2ccccc2)cc(O)c2c1C(=O)c1ccccc1C2=O,,inactive
CCOC(=O)CC(=O)CCl,20 µM (active),
O=S(=O)(c1ccc(Cl)cc1)c1cc(Cl)c(Cl)cc1Cl,20 µM (active),
OC(Cc1ccccc1Cl)(Cn1cncn1)C1(Cl)CC1 (stereo not given),,inactive
O=C(CCl)NCO,,inactive
C#CCOC(=O)/C=C(C)/C=C/CC(C)CCCC(C)C (stereo not given),,inactive
CC(C)(COCC1CO1)COCC1CO1 (stereo not given),,inactive
O=[N+]([O-])c1ccc(Nc2ccccc2)cc1,,inactive
NC(=O)CCl,20 µM (active),
Cc1ccc2nc3sc(=O)sc3nc2c1,,inactive
CCC(C)(C#N)N=NC(C)(C#N)CC (stereo not given),,inactive
O=c1oc2ccccc2c(O)c1C(CC(O)c1ccc(-c2ccc(Br)cc2)cc1)c1ccccc1 (stereo not given),,inactive
[Cl][Sn]([c]1ccccc1)([c]1ccccc1)[c]1ccccc1,0.395 µM (active),

Structure (SMILES),AC50,outcome
C=CC(Cl)CCl (stereo not given),,inactive
CCOP(=S)(OCC)SCS(=O)(=O)C(C)(C)C,,inactive
O=[N+]([O-])c1cccc2ccccc12,,inactive
CCCCCCCCCCCCN(C)C,,inactive
CCCCN(CCCC)C(=S)[S-].CCCCN(CCCC)C(=S)[S-].[Ni+2],,inactive
CCOC(=O)C(SP(=S)(OC)OC)c1ccccc1 (stereo not given),,inactive
CC1(C)[C@H](C(=O)O[C@H](C#N)c2cccc(Oc3ccccc3)c2)[C@@H]1/C=C(\Cl)C(F)(F)F,17.1 µM (active) and 14.2 µM (active),
OC(Cc1ccccc1Cl)(Cn1[nH]cnc1=S)C1(Cl)CC1 (stereo not given),,inactive
CCOP(=S)(OCC)OP(=S)(OCC)OCC,,inactive
Nc1ccc(N)cc1,,inactive
CC(C=O)Cc1ccc2c(c1)OCO2 (stereo not given),,inactive
Cc1cc(C(C)(C)c2ccc(O)c(C)c2)ccc1O,,inactive
Cc1c([N+](=O)[O-])c(C)c([N+](=O)[O-])c(C(C)(C)C)c1[N+](=O)[O-],,inactive
CC(C)(C)c1cc([N+](=O)[O-])cc(C(C)(C)C)c1O,20 µM (active),
COCC(=O)N(c1c(C)cccc1C)[C@H](C)C(=O)OC,,inactive
Oc1ccc(Cc2ccc(O)cc2)cc1,,inactive
Cc1cccc(OP(=O)(Oc2cccc(C)c2)Oc2cccc(C)c2)c1,,inactive
Cc1cc(Cl)ccc1OC(C)C(=O)O (stereo not given),,inactive
O=C1C=CC(=O)c2ccccc21,0.714 µM (active),
CCOP(=O)(OCC)SCCSCC,,inactive
